Test results reported in PubChem BioAssay AID1159580 (chemical genetic matrix, 2015).
In all, about 5,500 compounds went through this assay and about 2,000 (36%) were called active. Inconclusive results (about 18%) are left out. Rule as the data show it: active = normalized growth mostly below about 0.91 (no sharp cut-off); inconclusive = no clear call, values can overlap the other calls; inactive = mostly above about 0.92. Some of the results follow.

Experiment: chemical genetic growth profiling, strain panel (AID 1159580);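 also: tested at 20 µM; growth read once vehicle control cultures reached saturation at 30 °C; 1 = growth at the plate median or of vehicle wells; lower values mean less growth of the strain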
Settings: S. cerevisiae deletion strains, growth OD

Measured: normalized growth

OC(Cn1cncn1)(Cn1cncn1)c1ccc(F)cc1F
inactive: locus YAL013W, strain DEP1, stronger effect = lower value 0.968 | locus YAL021C, strain ccr4, stronger effect = lower value 0.972 | locus YAL026C, strain drs2, stronger effect = lower value 0.911 | locus YAL030W, strain snc1, stronger effect = lower value 1 | locus YBL061C, strain skt5, stronger effect = lower value 0.995 | locus YBR009C, strain hhf1, stronger effect = lower value 0.998 | locus YBR021W, strain FUR4, stronger effect = lower value 0.936 | locus YBR023C, strain chs3, stronger effect = lower value 1.01 | locus YBR171W, strain sec66, stronger effect = lower value 0.971 | locus YBR229C, strain ROT2, stronger effect = lower value 1 | locus YBR231C, strain swc5, stronger effect = lower value 0.981 | locus YBR279W, strain paf1, stronger effect = lower value 1 | locus YCL011C, strain gbp2, stronger effect = lower value 1.01 | locus YCL016C, strain dcc1, stronger effect = lower value 0.987 | locus YCL029C, strain bik1, stronger effect = lower value 0.984 | locus YCL061C, strain MRC1, stronger effect = lower value 0.987 | locus YCL069W, strain vba3, stronger effect = lower value 1 | locus YCR088W, strain abp1, stronger effect = lower value 1.01 | locus YDL005C, strain med2, stronger effect = lower value 0.966 | locus YDL035C, strain GPR1, stronger effect = lower value 0.991 | locus YDL040C, strain nat1, stronger effect = lower value 1 | locus YDL074C, strain BRE1, stronger effect = lower value 1.03 | locus YDL101C, strain DUN1, stronger effect = lower value 0.993 | locus YDL134C, strain PPH21, stronger effect = lower value 1 | locus YDL185W, strain tfp1, stronger effect = lower value 0.948 | locus YDL192W, strain arf1, stronger effect = lower value 0.998 | locus YDR001C, strain nth1, stronger effect = lower value 1.01 | locus YDR069C, strain doa4, stronger effect = lower value 0.971 | locus YDR101C, strain arx1, stronger effect = lower value 1 | locus YDR150W, strain NUM1, stronger effect = lower value 0.985 | locus YDR159W, strain sac3, stronger effect = lower value 0.956 | locus YDR162C, strain NBP2, stronger effect = lower value 0.971 | locus YDR195W, strain ref2 1.1 | locus YDR297W, strain sur2, stronger effect = lower value 1 | locus YDR318W, strain mcm21, stronger effect = lower value 0.986 | locus YDR334W, strain swr1, stronger effect = lower value 0.996 | locus YDR335W, strain msn5, stronger effect = lower value 1.01 | locus YDR388W, stronger effect = lower value 1 | locus YDR392W, strain spt3, stronger effect = lower value 0.853 | locus YDR502C, strain sam2, stronger effect = lower value 0.992 | locus YEL003W, strain gim4, stronger effect = lower value 0.999 | locus YEL037C, strain rad23, stronger effect = lower value 1 | locus YEL061C, strain CIN8 (second series), stronger effect = lower value 1.01 | locus YEL061C, strain CIN8, stronger effect = lower value 0.993 | locus YER015W, strain faa2, stronger effect = lower value 1.01 | locus YER016W, strain bim1, stronger effect = lower value 1 | locus YER110C, stronger effect = lower value 0.974 | locus YER111C, strain swi4, stronger effect = lower value 0.999 | locus YER155C, strain BEM2 (second series), stronger effect = lower value 0.99 | locus YER155C, strain BEM2, stronger effect = lower value 1 | locus YER167W, strain BCK2, stronger effect = lower value 1.01 | locus YFR010W, strain ubp6, stronger effect = lower value 0.982 | locus YGL078C, strain dbp3, stronger effect = lower value 0.997 | locus YGL086W, strain mad1, stronger effect = lower value 0.997 | locus YGL167C, strain pmr1, stronger effect = lower value 1 | locus YGL173C, strain kem1, stronger effect = lower value 1.01 | locus YGL227W, strain vid30, stronger effect = lower value 1.01 | locus YGL240W, strain doc1, stronger effect = lower value 0.995 | locus YGL248W, strain PDE1, stronger effect = lower value 1.02 | locus YGL253W, strain hxk2, stronger effect = lower value 0.99 | locus YGR078C, strain PAC10, stronger effect = lower value 1.02 | locus YGR135W, strain pre9, stronger effect = lower value 0.979 | locus YGR252W, strain gcn5, stronger effect = lower value 1 | locus YHR013C, strain ard1, stronger effect = lower value 0.957 | locus YHR027C, strain rpn1, stronger effect = lower value 1.01 | locus YHR030C, strain SLT2, stronger effect = lower value 0.987 | locus YHR079C, strain IRE1 (second series), stronger effect = lower value 0.985 | locus YHR094C, strain hxt1, stronger effect = lower value 1.01 | locus YHR129C, strain ARP1, stronger effect = lower value 1 | locus YHR142W, strain chs7, stronger effect = lower value 1 | locus YHR200W, strain rpn10, stronger effect = lower value 0.961 | locus YIL066C, strain RNR3, stronger effect = lower value 1 | locus YIL073C, strain SPO22, stronger effect = lower value 0.943 | locus YIL125W, strain kgd1, stronger effect = lower value 1.01 | locus YIR030C, strain dcg1, stronger effect = lower value 0.997 | locus YJL092W, strain hpr5, stronger effect = lower value 0.998 | locus YJL095W, strain BCK1 (second series), stronger effect = lower value 1 | locus YJL095W, strain BCK1, stronger effect = lower value 1.07 | locus YJL115W, strain asf1, stronger effect = lower value 0.996 | locus YJL129C, strain trk1, stronger effect = lower value 1.06 | locus YJL134W, strain LCB3, stronger effect = lower value 0.994 | locus YJL154C, strain vps35, stronger effect = lower value 1.01 | locus YJL164C, strain tpk1, stronger effect = lower value 0.992 | locus YJL166W, strain qcr8, stronger effect = lower value 1 | locus YJL168C, strain set2, stronger effect = lower value 0.992 | locus YJL187C, strain SWE1 (second series), stronger effect = lower value 1.03
active: locus YDR137W, strain rgp1, stronger effect = lower value 0.508
